This is a sample that favours compounds with a hit; in the whole collection about 4.7% have one here.
SKKanGAS inh – blocks kanamycin growth of S. pyogenes SKKanGAS strain | inhibition, % at 7.5 µM | 1.3% of 300,000 active | BacTiter-Glo, 6 h;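 active = mean replicate score, as percent of positive control median, at least 50; inconclusive = mean below 50 but one replicate at or above 50; inactive = mean and every replicate below 50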;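 note: strain carries kanamycin resistance gene driven by streptokinase promoter and grows in 40 µg/ml kanamycin; loss of luminescence reflects streptokinase promoter inhibition or plain growth inhibition; 0% = median of DMSO wells and 100% = positive control at its reference dose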
PfHsp90 set2 – reduces growth (ATP signal) of yeast expressing P. falciparum Hsp90. S. cerevisiae expressing PfHsp90, BacTiter-Glo ATP, 48 h; yeast lacking PDR1 and PDR3 efflux regulators. inhibition, % at 9.4 µM. 0.32% of 310,000 active. AID 504621;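 active = every replicate shows inhibition above about 80%, whatever the replicate mean, limit read from the data; inconclusive = mean inhibition reaches the set limit but some replicate falls short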;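 note: 0% = DMSO neutral controls and 100% = 20 µM radicicol positive controls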
tim23-1 inh – growth inhibitors of tim23-1 mutant yeast; S. cerevisiae tim23-1 growth, BacTiter-Glo luminescence, 24 h; inhibition, % at 20 µM; 1.3% of 330,000 active;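 active = growth inhibition of the mutant yeast at or above 50%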;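 note: temperature-sensitive mutant grown at 25 °C; plate controls were DMSO-treated mutant yeast for no effect and medium wells lacking yeast for full effect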
tim10-1 inh – tim10-1 yeast growth inhibition; AID 463190; 2.2% of 330,000 active; inhibition, % at 20 µM; S. cerevisiae tim10-1 ts strain growth, BacTiter-Glo, 24 h;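 active = inhibition of at least 40%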;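 note: mutant grown at 25 °C; 0% = DMSO wells with yeast and 100% = wells holding no yeast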
TIM10 inh – inhibits growth of TIM10 yeast strain; inhibition, % at 10 µM; 1.4% of 330,000 active; S. cerevisiae TIM10 strain growth, BacTiter-Glo luminescence, 24 h;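 active = inhibition of 40% or more at the single tested concentration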;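 note: wild-type TIM10 isogenic control strain grown at permissive 25 °C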
EBI2 antag – EBI2 (human) antagonism; inhibition, % at 5 µM; EBI2 beta-arrestin recruitment, luminescence, 7a,25-OHC stimulated; AID 651636; 0.81% of 360,000 active; P32249; in the data active = inhibition above about 38%;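 note: enzyme fragment complementation signal reports receptor beta-arrestin coupling in cells; 0% = agonist plus DMSO wells and 100% = wells without agonist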
Target sequence (P32249 whole entry, looked up, the tested form may be a part): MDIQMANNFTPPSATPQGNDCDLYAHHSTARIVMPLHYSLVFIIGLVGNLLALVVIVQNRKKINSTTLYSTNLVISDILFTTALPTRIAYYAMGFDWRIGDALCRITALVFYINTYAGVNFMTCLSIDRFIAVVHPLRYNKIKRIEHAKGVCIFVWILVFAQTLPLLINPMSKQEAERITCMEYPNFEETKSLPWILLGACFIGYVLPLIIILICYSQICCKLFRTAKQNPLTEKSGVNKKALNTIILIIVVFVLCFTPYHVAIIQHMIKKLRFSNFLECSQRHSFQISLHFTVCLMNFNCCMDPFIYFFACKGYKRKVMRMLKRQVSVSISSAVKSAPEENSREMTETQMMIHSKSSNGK
Numbers without * were called inactive; u = inconclusive; x = no result given.

SMILES	SKKanGAS inh	PfHsp90 set2	tim23-1 inh	tim10-1 inh	TIM10 inh	EBI2 antag
CCCCCCSc1cc(-c2nc3ccc(C)cn3c2NCCCC)ccc1OC	x	-2	18	14	22	32
Cc1ccc(C(=O)Nc2ccc3ccccc3n2)cc1	-5	0	19	15	-8	37
Nc1cc(Cl)ccc1C(=O)OCC(=O)N1CCCCCC1	x	-25	-7	-34	-15	0
COc1cccc(N2CCN(C(=O)c3ccc4nc(N5CCCCC5)sc4c3)CC2)c1	-1	5	25	40	9	2
Cc1ccc(NC(=O)c2ccc(C(=O)c3ccccc3)cc2)nc1	-18	-29	9	3	-16	-9
O=c1ccc2ccc(OCc3nnc(-c4ccccc4Br)o3)cc2o1	-3	x	10	12	6	7
Cc1ccc(N(C)S(=O)(=O)c2ccc3c(c2)CC(C)N3C(=O)C2CC2)cc1 (stereo not drawn)	102*	-21	41	32	17	0
COc1ccccc1N=Nc1ccc(O)c2ncccc12	94*	99*	32	8	18	2
COc1ccc(N(C(=O)c2ccncc2)S(=O)(=O)c2ccccc2)cc1	1	194*	-191	-56	-51	-27
O=C(/C=C/c1cccc([N+](=O)[O-])c1)NCCSCc1c(Cl)cccc1Cl	1	-1	22	27	11	15
CC(NC(=O)Cc1ccc(S(=O)(=O)N2CCOCC2)s1)c1ccc(Cl)c(Cl)c1 (stereo not drawn)	3	x	10	9	13	7
COc1ccc(NC(=O)c2sc3nc(C)nc(N4CCN(c5ccccn5)CC4)c3c2C)cc1Cl	1	-8	9	27	20	23
CCN(C[C@H]1N[C@@](CC)(C(=O)OC)[C@H]2C(=O)N(C)C(=O)[C@@H]12)C(=O)COC	x	6	1	-11	-1	-9
CCCn1c(NC(=O)c2cccc(C)c2C)nc2ccccc21	52*	-32	24	20	30	3
C=CCn1c(SCc2c(C)noc2C)nc2sc3c(c2c1=O)CCCC3	60*	4	16	19	26	29
COc1ccc(-c2csc(-n3ncc(C(=O)O)c3C(F)(F)F)n2)cc1	4	-13	14	14	-8	0
O=C(N/N=C/c1cc([N+](=O)[O-])ccc1O)c1c[nH]c2ccccc12	66*	16	-9	14	1	-15
O=C(COc1ccc([N+](=O)[O-])cc1)NNC(=S)NC(=O)c1ccc(Br)cc1	55*	-20	7	-7	15	0
Cc1cccc(C)c1NC(=O)C1(C)CN(S(C)(=O)=O)CC(=O)N1Cc1cccc(F)c1 (stereo not drawn)	x	x	x	x	x	-2
Cc1ccccc1C(=O)Nc1ccccc1N1CCN(C(=O)c2ccccc2)CC1	55*	0	28	31	3	-11
COc1ccc(/C=C2\CCc3ccccc3C2=O)cc1OC	6	-20	38	33	19	-34
CC(=O)Nc1nc2ccccc2n1Cc1ccc(Cl)cc1	64*	6	19	23	17	-8
Cc1ccc(S(=O)(=O)N/N=C/c2ccc(OS(=O)(=O)c3ccc(C)c([N+](=O)[O-])c3)cc2)cc1	20	-29	9	0	2	-1
CC1=CC2C(C(O)CC3(C)C2CC(C)C32OCOC23COCO3)C2(C)C/C(=C\O)C(=O)C=C12 (stereo not drawn)	x	110*	x	x	x	29
CCO/C(=C/c1sc2ccc(OC)cc2[n+]1CCCS(=O)(=O)[O-])CC	0	x	9	1	-5	-5
SMILES	SKKanGAS inh	PfHsp90 set2	tim23-1 inh	tim10-1 inh	TIM10 inh	EBI2 antag
Oc1cccc2ccc(/C=C/c3ccccc3Br)nc12	103*	98*	28	18	-1	1
COc1cccc(-c2nnc(NC(=O)c3ccc(S(=O)(=O)N4CCOCC4)cc3)o2)c1	88*	-3	15	22	15	-1
CCOC(=O)C(C#N)=C1CCN(Cc2ccccc2)CC1	5	-13	15	17	-4	-12
O=C(N/N=C/c1cccc(F)c1)c1c(O)c2ccccc2[nH]c1=O	92*	14	x	x	x	-9
Cc1ccc(OCCCOc2cccc3cccnc23)cc1C	37	42	49	40	35	22
CSc1ccccc1OCc1cc(C(=O)N2CCN(C)C(c3ccccc3)C2)no1 (stereo not drawn)	3	135*	48	35	6	1
COc1cc(/C=C2/SC(=S)N(Cc3ccccc3)C2=O)ccc1O	66*	-1	42	-1	16	24
CC(=O)N(C)c1cccc(-c2ccc3nnc(C)n3n2)c1	4	21	4	10	-5	0
COc1ccc(OCC(=O)NC(=S)N2CCCc3ccccc32)cc1	2	-8	9	-4	-3	6
CN(C)C(=S)Nc1cccc(C(F)(F)F)c1	-7	-1	25	6	16	7
Cc1ccc(C(=O)CC(=O)c2ccccc2)cc1	53*	13	27	12	9	3
Cn1c(=S)[nH]c2sc3c(c2c1=O)CCC(C(C)(C)C)C3 (stereo not drawn)	79*	-10	18	32	5	12
O=C1OC(c2ccccc2)(c2ccc3cc(O)ccc3c2)c2ccccc21 (stereo not drawn)	x	113*	x	x	x	25
COc1ccccc1CN(Cc1nc2ccccc2c(=O)[nH]1)C(=O)Nc1ccccc1C	-4	-3	27	25	13	-3
Cn1cccc1CC(=O)N/N=C/c1ccc(Cl)cc1	3	21	10	14	10	24
Cn1c(Sc2ccccc2Cl)c(C=O)c2ccccc21	57*	-8	35	25	21	10
S=c1[nH]nc(-c2cccnc2)n1C1CCCCC1	-1	-16	-2	-7	-12	-4
O=C(Nc1ccc(Cl)c(Cl)c1)Nc1nccs1	55*	-159	12	16	28	-16
COc1cccc(N2CCN(C(=O)c3ccc4nc[nH]c4c3)CC2)c1	1	-5	-10	4	-6	-23
O=C(NC(C(=O)N/N=C/c1cc([N+](=O)[O-])ccc1O)c1n[nH]c(=O)c2ccccc12)c1ccccc1 (stereo not drawn)	87*	3	24	13	-8	9
O=C1CC(N2CCCCCC2)C(=O)N1c1ccc2c(c1)OCO2 (stereo not drawn)	2	121*	29	39	25	-4
